17 compounds from ChEMBL document CHEMBL2218924, “A broad activity screen in support of a chemogenomic map for kinase signalling research and drug discovery” (Biochem J, 2013) can be followed below.

Test [1] has as its target Mitogen-activated protein kinase 10 (Homo sapiens) (UniProt P53779). The conditions noted are these: at 10 µM.
Test [2] addresses Vascular endothelial growth factor receptor 2 (Homo sapiens) (UniProt P35968). As to conditions: at 1 µM.
Test [3] shares this target. As to conditions: at 10 µM.
Test [4] concerns the target LIM domain kinase 1 (Homo sapiens) (UniProt P53667). As to conditions: at 1 µM.
The target is the same in test [5]. As to conditions: at 10 µM.
In test [6] the target is T1, Serine/threonine-protein kinase STK11 (Homo sapiens) (UniProt Q15831).
T1 sequence (whole entry): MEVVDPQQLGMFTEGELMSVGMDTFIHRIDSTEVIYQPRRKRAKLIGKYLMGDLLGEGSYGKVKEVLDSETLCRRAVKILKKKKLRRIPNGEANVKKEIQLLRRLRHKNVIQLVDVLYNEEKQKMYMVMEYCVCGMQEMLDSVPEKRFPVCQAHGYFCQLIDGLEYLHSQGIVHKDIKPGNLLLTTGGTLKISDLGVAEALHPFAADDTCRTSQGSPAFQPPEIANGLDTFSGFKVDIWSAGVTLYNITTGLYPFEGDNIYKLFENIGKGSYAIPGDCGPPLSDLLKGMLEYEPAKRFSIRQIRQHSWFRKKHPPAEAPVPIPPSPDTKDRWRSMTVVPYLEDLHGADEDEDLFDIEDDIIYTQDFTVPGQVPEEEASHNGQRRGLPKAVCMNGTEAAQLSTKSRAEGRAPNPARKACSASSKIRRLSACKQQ
The conditions noted are these: at 1 µM.

Test [7] concerns the target T1, Serine/threonine-protein kinase STK11 (Homo sapiens). As to conditions: at 10 µM.
Test [8] has as its target Serine/threonine-protein kinase 10 (Homo sapiens) (UniProt O94804). As to conditions: at 1 µM.
Test [9] shares this target. As to conditions: at 10 µM.
For test [10], the target named is Tyrosine-protein kinase Lck (Homo sapiens) (UniProt P06239). The conditions noted are these: at 1 µM.
Tyrosine-protein kinase Lck (Homo sapiens), sequence (P06239 2-509 limits assumed): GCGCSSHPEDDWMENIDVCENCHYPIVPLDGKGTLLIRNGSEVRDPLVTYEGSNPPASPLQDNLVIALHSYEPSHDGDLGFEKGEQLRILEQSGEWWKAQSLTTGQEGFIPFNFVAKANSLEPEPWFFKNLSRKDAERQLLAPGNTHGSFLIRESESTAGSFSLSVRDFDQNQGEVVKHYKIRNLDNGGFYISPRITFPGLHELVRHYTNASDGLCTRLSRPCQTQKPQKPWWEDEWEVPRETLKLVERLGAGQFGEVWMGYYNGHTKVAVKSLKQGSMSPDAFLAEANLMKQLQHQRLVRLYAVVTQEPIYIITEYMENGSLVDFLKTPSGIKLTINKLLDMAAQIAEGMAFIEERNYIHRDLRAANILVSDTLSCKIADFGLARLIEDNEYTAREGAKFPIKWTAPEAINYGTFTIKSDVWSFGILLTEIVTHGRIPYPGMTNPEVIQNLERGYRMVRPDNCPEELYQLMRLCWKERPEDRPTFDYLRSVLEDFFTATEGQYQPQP

Mitogen-activated protein kinase 10 (Homo sapiens), sequence (P53779 whole entry): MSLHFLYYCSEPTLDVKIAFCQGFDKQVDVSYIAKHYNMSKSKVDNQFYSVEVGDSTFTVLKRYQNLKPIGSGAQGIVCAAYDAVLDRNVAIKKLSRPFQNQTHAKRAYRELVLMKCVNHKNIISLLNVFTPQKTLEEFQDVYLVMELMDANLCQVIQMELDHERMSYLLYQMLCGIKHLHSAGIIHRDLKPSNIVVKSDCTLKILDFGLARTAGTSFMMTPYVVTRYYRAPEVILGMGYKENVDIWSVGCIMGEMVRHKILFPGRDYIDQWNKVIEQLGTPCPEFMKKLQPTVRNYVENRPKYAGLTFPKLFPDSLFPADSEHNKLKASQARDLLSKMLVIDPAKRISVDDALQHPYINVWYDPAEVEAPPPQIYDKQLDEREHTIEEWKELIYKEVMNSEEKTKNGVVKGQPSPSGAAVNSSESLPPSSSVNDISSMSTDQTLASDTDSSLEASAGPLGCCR
Serine/threonine-protein kinase 10 (Homo sapiens), sequence (O94804 whole entry, looked up): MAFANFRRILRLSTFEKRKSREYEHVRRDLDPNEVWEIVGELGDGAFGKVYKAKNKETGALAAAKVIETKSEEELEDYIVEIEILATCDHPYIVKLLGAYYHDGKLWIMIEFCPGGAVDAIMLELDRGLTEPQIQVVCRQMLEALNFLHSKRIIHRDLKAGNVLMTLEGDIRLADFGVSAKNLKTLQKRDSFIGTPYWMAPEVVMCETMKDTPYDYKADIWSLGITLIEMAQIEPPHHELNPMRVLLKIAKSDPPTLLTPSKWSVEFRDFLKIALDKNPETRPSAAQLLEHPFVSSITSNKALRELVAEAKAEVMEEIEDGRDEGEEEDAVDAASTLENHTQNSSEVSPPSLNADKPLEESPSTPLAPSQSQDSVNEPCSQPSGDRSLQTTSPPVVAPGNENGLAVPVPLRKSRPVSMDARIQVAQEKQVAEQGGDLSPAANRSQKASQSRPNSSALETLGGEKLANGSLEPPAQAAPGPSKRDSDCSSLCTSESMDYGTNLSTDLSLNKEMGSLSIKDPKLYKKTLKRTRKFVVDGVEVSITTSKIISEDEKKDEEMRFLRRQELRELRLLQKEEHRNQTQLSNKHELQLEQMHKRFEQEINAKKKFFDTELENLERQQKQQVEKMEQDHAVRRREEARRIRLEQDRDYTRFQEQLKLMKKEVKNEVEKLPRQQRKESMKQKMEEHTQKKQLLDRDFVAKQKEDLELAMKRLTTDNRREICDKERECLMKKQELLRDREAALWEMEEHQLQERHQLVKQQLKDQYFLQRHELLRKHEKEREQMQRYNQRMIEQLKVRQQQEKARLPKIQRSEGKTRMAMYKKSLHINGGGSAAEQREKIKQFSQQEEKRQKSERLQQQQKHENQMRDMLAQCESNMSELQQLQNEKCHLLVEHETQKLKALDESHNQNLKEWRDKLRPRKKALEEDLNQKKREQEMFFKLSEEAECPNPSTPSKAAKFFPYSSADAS
LIM domain kinase 1 (Homo sapiens), sequence (P53667 whole entry, looked up, the tested form may be a part): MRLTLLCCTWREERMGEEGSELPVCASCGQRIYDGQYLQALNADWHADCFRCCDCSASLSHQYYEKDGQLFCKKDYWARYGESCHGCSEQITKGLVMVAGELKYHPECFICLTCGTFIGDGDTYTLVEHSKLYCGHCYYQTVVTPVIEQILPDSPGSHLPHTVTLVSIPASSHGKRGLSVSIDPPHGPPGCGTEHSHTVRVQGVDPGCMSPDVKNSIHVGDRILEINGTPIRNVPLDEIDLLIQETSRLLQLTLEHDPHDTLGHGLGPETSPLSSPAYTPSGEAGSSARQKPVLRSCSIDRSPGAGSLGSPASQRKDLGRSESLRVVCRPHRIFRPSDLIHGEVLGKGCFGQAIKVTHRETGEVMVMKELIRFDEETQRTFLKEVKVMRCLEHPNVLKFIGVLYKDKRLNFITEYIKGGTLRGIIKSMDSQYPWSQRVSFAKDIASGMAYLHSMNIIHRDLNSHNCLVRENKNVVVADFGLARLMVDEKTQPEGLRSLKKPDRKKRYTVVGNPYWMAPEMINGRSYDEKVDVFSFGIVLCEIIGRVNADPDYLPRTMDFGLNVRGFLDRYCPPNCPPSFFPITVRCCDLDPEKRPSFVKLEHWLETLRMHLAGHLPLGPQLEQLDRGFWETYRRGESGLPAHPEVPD
Vascular endothelial growth factor receptor 2 (Homo sapiens), sequence (P35968 whole entry): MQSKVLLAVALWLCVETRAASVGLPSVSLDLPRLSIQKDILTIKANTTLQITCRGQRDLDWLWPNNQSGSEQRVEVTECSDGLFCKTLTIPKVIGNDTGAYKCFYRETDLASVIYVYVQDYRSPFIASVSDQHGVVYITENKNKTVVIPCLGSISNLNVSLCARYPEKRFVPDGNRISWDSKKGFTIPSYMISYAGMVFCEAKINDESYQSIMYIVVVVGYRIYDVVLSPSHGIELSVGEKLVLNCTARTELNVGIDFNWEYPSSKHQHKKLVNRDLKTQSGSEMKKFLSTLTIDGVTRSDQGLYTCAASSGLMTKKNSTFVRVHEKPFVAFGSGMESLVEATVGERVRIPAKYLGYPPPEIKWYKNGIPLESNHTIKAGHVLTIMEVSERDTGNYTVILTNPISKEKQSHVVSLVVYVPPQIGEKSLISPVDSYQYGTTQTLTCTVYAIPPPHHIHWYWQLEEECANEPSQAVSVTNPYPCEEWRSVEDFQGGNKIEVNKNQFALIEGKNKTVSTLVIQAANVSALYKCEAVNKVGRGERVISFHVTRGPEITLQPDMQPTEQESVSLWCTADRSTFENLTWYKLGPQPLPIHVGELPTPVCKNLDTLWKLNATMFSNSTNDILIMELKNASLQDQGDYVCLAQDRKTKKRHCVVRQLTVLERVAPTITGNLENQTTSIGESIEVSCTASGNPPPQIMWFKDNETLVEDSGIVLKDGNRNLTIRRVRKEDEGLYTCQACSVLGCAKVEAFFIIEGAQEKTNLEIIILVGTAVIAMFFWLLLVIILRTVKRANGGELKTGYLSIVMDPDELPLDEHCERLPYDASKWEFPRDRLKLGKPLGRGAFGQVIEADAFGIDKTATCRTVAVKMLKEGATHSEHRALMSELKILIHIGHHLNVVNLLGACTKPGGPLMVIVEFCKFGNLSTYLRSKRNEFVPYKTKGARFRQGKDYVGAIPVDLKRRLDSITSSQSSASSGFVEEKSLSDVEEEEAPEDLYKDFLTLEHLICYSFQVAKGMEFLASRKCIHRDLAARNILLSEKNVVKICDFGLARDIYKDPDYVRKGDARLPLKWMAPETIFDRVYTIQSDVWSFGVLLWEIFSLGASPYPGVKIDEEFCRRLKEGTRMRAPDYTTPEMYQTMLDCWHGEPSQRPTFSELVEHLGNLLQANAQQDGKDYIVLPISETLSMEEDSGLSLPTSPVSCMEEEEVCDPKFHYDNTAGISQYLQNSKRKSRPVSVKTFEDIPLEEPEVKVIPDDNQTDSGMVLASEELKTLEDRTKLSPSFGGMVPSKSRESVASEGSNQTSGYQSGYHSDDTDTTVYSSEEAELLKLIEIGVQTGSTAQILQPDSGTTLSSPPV

For `Cn1c2ccccc2c2c3c(c4c5ccccc5n(CCC#N)c4c21)CNC3=O`, the residual activity in [1] was determined as 9%; in [2], 7%; in [3], 6%; in test [4] it was 48%; in test [5] it was 20%; in [6], 82%. The residual activity worked out at 96% in test [7], 21% in [8] and 8% in test [9].
Regarding `O=C1NC(=O)c2c1c1c3ccccc3[nH]c1n1cncc21`, the residual activity in test [1] came to 11%; in [2], 10%; in [3], 8%; in test [4], 71%; in test [5], 48%; in [6], 84%. In addition, the residual activity in test [7] turned out to be 62%; in test [8], 70%; in test [9], 58%; in test [10], 61%.
`O=C(CCCc1ccc(-c2ccccc2F)cc1)Nc1ccc(O)cc1`: the residual activity in test [1] came to 94%; in [2] it was 110%; in test [3] it was 108%; in test [4] it was 96%; in [5], 85%; in [6] it was 100%. Further, the residual activity in test [7] came out at 97%; in test [8], 112%; in test [9], 94%; in test [10] it was 99%.
Take `CCN(CC)CCNC(=O)c1c(C)[nH]c(/C=C2\C(=O)Nc3ccc(Cl)cc32)c1C`: the residual activity in test [1] is 75%; in test [2], 2%; in test [3], 1%; in test [4], 99%; in test [5], 44%; in [8] it was 15%. The residual activity came to 5% in test [9] and 12% in [10].
As for `O=C(O)/C=C/c1cc(Br)c(Br)c(Br)c1Br`, the residual activity amounted to 46% in test [1]; 99% in test [2]; 81% in [3]; 105% in test [4]; 71% in test [5]; 93% in test [6]. Further, the residual activity amounted to 38% in test [7], 94% in test [8], 58% in test [9] and 77% in [10].
In the case of `COc1ccc2c(c1)c(C1=C(c3c[nH]c4ccccc34)C(=O)NC1=O)cn2CCCN(C)C`, the residual activity in test [1] came to 37%; in [2], 28%; in test [3], 3%; in test [4] it was 99%; in [5], 65%; in [6], 101%. Also, the residual activity in [7] turned out to be 99%; in test [8], 54%; in test [9], 22%.
For the compound `CCN1/C(=C/C(C)=O)Sc2ccc(OC)cc21`, in test [1], the residual activity was 64%.
As for `O=C(c1cc2cc(O)ccc2[nH]1)c1cc2cc(O)ccc2[nH]1`, the residual activity in [1] came out at 33%; in [2], 18%; in test [3] it was 3%; in test [4], 74%; in test [5] it was 41%; in test [6], 100%. Further, the residual activity in test [8] turned out to be 55%; in test [9], 20%; in [10], 16%.
As for `NCCNc1ncc(C(N)=O)c(Nc2cccc(C(F)(F)F)c2)n1`, the residual activity in test [1] came out at 46%; in test [2], 101%; in test [3] it was 78%; in [4], 102%; in [5] it was 50%; in test [6] it was 74%. Besides, the figures for the residual activity in test [7] and in [10] were 20% and 80%, respectively.
In the case of `CCOc1nc(NC(=O)Cc2cc(OC)ccc2OC)cc(N)c1C#N`, the residual activity in test [1] was -2%.
Regarding `CCCCc1c(-c2ccc(O)cc2)[nH]c2nccnc12`, the residual activity stood at 23% in test [1]; 77% in [2]; 42% in [3]; 64% in test [4]; 53% in test [5]; 73% in test [7]. The values for the residual activity in test [8], in [9] and in [10] were 80%, 90% and 48%, respectively.
In the case of `CCCCc1c(-c2ccc(OC)cc2)[nH]c2nccnc12`, the residual activity in test [1] was 41%; in test [2] it was 73%; in test [3] it was 68%; in [4], 50%; in [5], 57%; in [6], 108%. Also, the residual activity in test [7] came out at 101%; in test [9] it was 110%; in test [10], 55%.
Consider `O=C1NC(=O)C(c2cn(CCCO)c3ncccc23)=C1c1cnccn1`, for which the residual activity worked out at 86% in test [1]; 64% in test [2]; 63% in [3]; 80% in test [5]; 85% in test [6]; 75% in test [7]. For the same compound, the residual activity is 94% in [8] and 80% in [9].
On to `CC(C)c1nn(-c2c(Cl)cccc2Cl)c2nc(Cc3ccc(OCCO)cc3)[nH]c(=O)c12`, for which the residual activity in [1] is 29%; in test [2] it was 98%; in test [3], 89%; in [4] it was 102%; in [5], 84%; in test [6], 90%. The residual activity is 48% in test [7], 55% in test [8], 55% in test [9] and 104% in [10].
In the case of `Nc1ncnc2c1cnn2-c1ccccc1`, the residual activity turned out to be 70% in test [1]; 102% in [2]; 83% in test [3]; 99% in [4]; 67% in test [5]; 96% in test [6]. Also, the residual activity is 98% in test [7], 98% in test [8] and 85% in [9].
For `O=C1Nc2ccc(Cl)cc2/C1=C/c1cc(Cl)c(O)c(Cl)c1`, the residual activity amounted to 32% in test [1]; 13% in test [2]; 1% in test [3]; 88% in test [4]; 42% in test [5]; 91% in [6]. Besides, the residual activity in [7] stood at 86%; in test [8], 67%; in [9] it was 47%; in [10], 95%.
Consider `NC(=O)Nc1sc(-c2ccc(F)cc2)cc1C(N)=O`, for which the residual activity came to 33% in test [1]; 41% in [2]; 6% in [3]; 46% in test [4]; 7% in test [5]; 92% in test [6]. In addition, the residual activity in test [7] was determined as 73%.
